# PubChem BioAssay AID1878 (Sanford-Burnham Center for Chemical Genomics, 2009)
# In all, about 1,000 compounds went through this assay and about 200 (20%) were called active. A selection follows. Results with a measured potency or affinity are listed apart. Unmarked numbers belong to inactive results. No stated cut-off is given here; in the data, active means inhibition above about 55%; inactive means the rest.
# Target: Dual specificity protein phosphatase 3 (Homo sapiens) (UniProt P51452)
# Assay: VHR1 phosphatase inhibitors, biochemical (AID 1878)
# Settings: recombinant VHR phosphatase, fluorogenic substrate; at 13.3 µM; active compounds read high
# Dual specificity protein phosphatase 3 (Homo sapiens), sequence (P51452 whole entry, looked up): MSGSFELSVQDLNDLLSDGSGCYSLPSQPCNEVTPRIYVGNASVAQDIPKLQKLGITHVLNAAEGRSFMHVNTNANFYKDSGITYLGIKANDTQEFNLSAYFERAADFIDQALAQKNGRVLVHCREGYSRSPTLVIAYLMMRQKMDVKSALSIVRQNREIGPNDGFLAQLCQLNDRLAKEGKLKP
row,SMILES,inhibition
1,CCOC(=O)c1sc2ncnc(Nc3cccc(C(=O)O)c3)c2c1C,-6.2%
2,CCc1ccc(-c2cc(C(=O)NN3CCOCC3)c3ccccc3n2)s1,-11.9%
3,CCn1c2ccccc2c2n[nH]c(=S)nc21,-2.6%
4,O=C(N/N=C/c1cccc([N+](=O)[O-])c1)c1cc2c(ccc3ccccc32)o1,98% (active)
5,C[C@@H]1NC(=O)N(c2ccc(F)cc2)C1=O,-6.6%
6,CCN(CC)CCNC(=O)CCN1N=C(c2ccccc2)CCC1=O,2.7%
7,Cc1cccc(C(=O)NCCCn2ccnc2)c1C,-6.9%
8,CCOc1ccc(C(=O)N2CCN(CCc3ccccc3)CC2)cc1OCC,1.8%
9,O=C(CN1CCN(S(=O)(=O)c2ccc(Br)cc2)CC1)c1ccc(O)c(O)c1,-4.1%
10,COc1cc(NC(=O)CN2CCN(c3ccccn3)CC2)cc(OC)c1OC,6%
11,COc1cc2ccccc2cc1C(=O)NC(=S)Nc1cccc(C(=O)O)c1,55% (active)
12,Cc1cc(Cl)c2oc(C(=O)NC(C)c3ccncn3)c(C)c2c1 (stereo not given),-5.8%
13,Cc1ccc(N(C(=O)c2snc(C(N)=O)c2N)C(CC(C)C)C(=O)NC2CCCC2)cc1 (stereo not given),0.9%
14,O=C(Cn1c2ccccc2c(=O)c2ccccc21)N/N=C/c1cc([N+](=O)[O-])ccc1N1CCCCCC1,99.4% (active)
15,Nc1nn2c(-c3ccccc3)cc(=O)[nH]c2c1N=Nc1ccc(Br)cc1,81.7% (active)
16,O=C(NC(=S)Nc1ccc(CN2CCCCC2)cc1)c1cccc(OCc2ccccc2)c1,-29.4%
17,C=CCc1cc(Cl)ccc1OCCOCCNC(C)(C)C,-15%
18,Cc1ccc(NC(=O)CNC(=O)N2CC(=O)Nc3ccccc32)cc1F,15.4%
19,COc1cc(CN2CCN(CC3CC3)CC2CCO)cc(OC)c1 (stereo not given),-3.6%
20,CC(C)OC(=O)CCCNc1ccc([N+](=O)[O-])cc1[N+](=O)[O-],5.9%
21,Cn1c(C(=O)N[C@@H](Cc2ccccc2)C(=O)O)cc2cc(Cl)ccc21,3.5%
22,CC(C)(C)SC(=O)C[C@@H]1NS(=O)(=O)OC2CCCCC21 (stereo not given in full),24.7%
23,COc1ccccc1N1CCN(C2CCCN(C(=O)CCC(=O)N(C)C)C2)CC1 (stereo not given),-13.2%
24,Fc1ccccc1/C=N/n1c(C2CCCCC2)n[nH]c1=S,7.2%
25,CCOC(=O)c1ccc(S(=O)(=O)Nc2ccc(N3CCOCC3)cc2)cc1,-9%
